Screening results from PubChem BioAssay.
The list is not random: actives were taken first. Their share in the collection is about 19%.
HT1080NT lethal – qHTS for induction of synthetic lethality in tumor cells producing 2HG: qHTS for the HT-1080-NT fibrosarcoma cell line | Potency, µM (top dose mostly 46.1 µM), without a hit: top-dose activity, negative = less viability, most hits filed as cytotoxic | HT-1080-NT fibrosarcoma viability, CellTiter-Glo ATP luminescence, 48 h | hit rate 1.6% among 360,000;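 also: NT is the 2HG producing partner of a matched IDH1 knockdown line; potency is read from the fitted curve at half-maximal effect; 0% = DMSO-treated cells and -100% = media-only wells without cells; nearly all actives have a fitted effect of over 55% in size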
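Viability of the 2HG-overproducing fibrosarcoma line after 48 hours of compound exposure at 37 degrees C was determined by luminescence with CellTiter-Glo, and concentration-effect curves were then fitted and categorized.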
IL-1B inflam inh – qHTS for Inhibitors of Inflammasome Signaling: IL-1-beta AlphaLISA Primary Screen; activity change, % at 57.5 µM; AID 743279, 2014; THP-1 LPS/ATP IL-1B secretion, AlphaLISA, 16 h; stronger effect = lower value; hit rate 4.7% among 360,000; in the data active = activity change below about -50%; inconclusive = mostly about -30% to -49%
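Secreted IL-1B measured by AlphaLISA bead assay after 16 h compound exposure of THP-1 cells; compounds (final up to 57.5 uM) added 1 h before LPS (250 ng/mL) and ATP (1.25 mM) stimulation; lower signal means less secretion.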
TDP1 cell CPT – qHTS for Inhibitors of human tyrosyl-DNA phosphodiesterase 1 (TDP1): qHTS in cells in presence of CPT. Potency, µM (series often up to 46.2 µM), for the others: at the top dose activity change, negative = growth inhibition, most hits filed as inhibitors. AID 686979, 2013. hit rate 12% among 420,000. chicken DT40 Tdp1-/-;hTDP1 cells + 20 nM CPT, ATP luminescence, 48 h; also: potency is read from the fitted curve at half-maximal effect; nearly all actives have a fitted effect of over 55% in size
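Chicken DT40 Tdp1-/- cells complemented with human TDP1, 400 cells/well, exposed to compounds plus 20 nM camptothecin for at least 48 h at 37 C; viability read as ATP content by CellTiter-Glo luminescence.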
TDP1 cell noCPT – qHTS for Inhibitors of human tyrosyl-DNA phosphodiesterase 1 (TDP1): qHTS in cells in absence of CPT; DT40 Tdp1-/- hTDP1 cells, no CPT, ATP luminescence, 48 h; Potency, µM (titrated, usually from 46.2 µM), without a hit: at the highest dose activity change, negative = growth inhibition, most hits filed as inhibitors; hit rate 15% among 420,000; AID 686978, 2013; also: potency is read from the fitted curve at half-maximal effect; nearly all actives have a fitted effect of over 55% in size
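DT40 Tdp1-/-;hTDP1 cells, no CPT (DMSO vehicle only), 400 cells/well; compounds pin-transferred; ≥48 hr, 37 °C; CellTiter-Glo 30 min RT dark, luminescence read.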
HT1080 IDH1KD tx – qHTS for induction of synthetic lethality in tumor cells producing 2HG: qHTS for the HT-1080-IDH1KD cell line; Potency, µM (titrated, usually from 46.1 µM), for the others: at the top dose activity, negative = toxicity, actives largely listed as cytotoxic; hit rate 2% among 360,000; HT-1080 IDH1 knockdown viability, ATP luminescence, 48 h;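 also: potency is read from the fitted curve at half-maximal effect; 0% = DMSO wells and -100% = cell-free medium wells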
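In this qHTS, HT-1080 cells depleted of IDH1 are exposed for 48 h at 37 °C to compound titrations. Toxicity is scored from CellTiter-Glo luminescence, with DMSO as full viability and medium alone as none.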
* hit, by the source's call; i = inactive; u = inconclusive; x = no result shown; ! = not active in a repeat; [ ] = another dose, or the depositor's remark. Unless noted, calls follow the shape of the dose curve; as a rule, active = well fitted curve in the direction sought with a large enough effect; inconclusive = small, poorly fitted or top-dose-only effect, or another doubt; inactive = no such curve, though single readings can be large; an effect the other way counts as inactive or inconclusive. Unless noted, % is scaled to controls: 0 for no effect and ±100 for the full control effect.

SMILES | HT1080NT lethal | IL-1B inflam inh | TDP1 cell CPT | TDP1 cell noCPT | HT1080 IDH1KD tx
CCN(CC)S(=O)(=O)c1ccc(N2CCCC2)c(NC(=O)c2ccc(OC)cc2OC)c1 | -1.2% | u | 18.4µM* | 16.4µM* | -1.9%
CNc1oc(Cc2ccccc2)nc1S(=O)(=O)c1ccccc1 | -17.0% | 0.0 | 14.6µM* | 6.51µM* | u
CNc1ccc(/C=C/C(=O)c2ccc(C)cc2)cc1[N+](=O)[O-] | u | -11.2 | u | u | u
COc1ccc(NC(=O)CSc2n[nH]c(-c3ccncc3)n2)cc1Cl | 0.6% | 53.5 | -26.5% | u | -0.3%
COc1ccc(Nc2nnc(SCC(=O)N(CC(C)C)C3CCS(=O)(=O)C3)s2)cc1 (stereo unspecified) | -17.9% | -19.7 | u | 18.4µM* | -7.6%
CCN(CC)CCCNC(=O)c1cc2c(Cl)nc3ccccc3c2s1 | u | u | 18.4µM* | u | u
O=C(COC(=O)/C=C/c1ccc2ccccc2n1)NNC(=O)c1ccc([N+](=O)[O-])cc1 | 14.1% | -52.6* | 9.9% | -9.1% | 8.8%
O=C(CCl)Nc1ccc(S(=O)(=O)NC2=NCCCCC2)cc1 | u | -96.2* | 18.4µM* | 13µM* | 18.4µM*
Cc1onc(-c2ccccc2Cl)c1C(=O)Nc1nnc(-c2ccc(Br)cc2)s1 | -17.3% | 19.2 | 16.4µM* | u | -16.3%
CC(O)CNc1cnccn1 (stereo unspecified) | 8.5% | 43.8 | -3.5% | -0.6% | 13.6%
Cc1cc(CN2CCCC(C(=O)Nc3cccc(-n4cccn4)c3)C2)cc(C)c1O (stereo unspecified) | -25.0% | 0.0 | 16.4µM* | u | u
Cc1ccc(C)c(NC(=O)c2ccc3c(c2)N(Cc2ccc(F)cc2)C(=O)CS3=O)c1 (stereo unspecified) | 7.5% | -3.6 | -24.9% | -26.8% | 2.9%
Cc1cc(O)ccc1-c1ccc2nncn2c1 | -5.0% | 27.4 | 16.4µM* | -1.3% | 19.5%
COc1ccccc1C1CN(CC(=O)N2CCC(C(O)c3ccccn3)CC2)Cc2ccccc2O1 (stereo unspecified) | x | x | -8.2%[9.04 µM] | u | x
COc1ccc(N=Cc2cc3c(cc2O)OC(N)=C(C#N)C3c2ccccc2)cc1 (stereo unspecified) | u | -8.7 | u | 20.6µM* | u
CCN(C[C@H]1N[C@@](Cc2ccccc2)(C(=O)OC)[C@H]2C(=O)N(Cc3ccccc3)C(=O)[C@@H]12)S(=O)(=O)c1ccc(-c2ccccc2)cc1 | 11.5% | -5.3 | -13.9% | -12.2% | 2.8%
CC(C)CNS(=O)(=O)c1ccc(CCC(=O)NCCC2=CCCCC2)cc1 | -6.3% | -9.6 | u | 23.1µM* | -5.5%
COc1ccc(NC(=O)C(C)n2nc(-c3cc(C)ccc3C)c3c(c2=O)CCCC3)cc1 (stereo unspecified) | x | x | 20.6µM* | u | x
COc1cc(OC)c2c(C)c(CC(=O)NCCc3ccccc3OC)c(=O)oc2c1 | x | x | 6.2% | -0.5% | x
COc1ccc(CN2CCC[C@]3(N[C@H](c4ccc(C)cc4)[C@@H]4C(=O)N(C)C(=O)[C@@H]43)C2=O)cc1 | -10.4% | 14.7 | -27.8% | -29.6% | -9.8%
COc1ccccc1N=C(C)C1=C(O)CC(c2ccccc2)CC1=O (stereo unspecified) | u | 31.6 | 0.517µM* | 0.82µM* | u
CCc1ccccc1S(=O)(=O)Cc1ccc(C(=O)NCCc2ccc(Cl)cc2)o1 | x | x | u | 18.4µM* | x
CC(Sc1nnc(C2CC2)n1C)C(=O)Nc1ccc2c(c1)CCC2 (stereo unspecified) | 4.0%[9.24 µM] | -5.2 | -0.4% | 4.4% | 8.3%
COC(=O)c1c(NC(=O)Cc2ccccc2)sc2c1CC(C)(C)NC2(C)C | -3.7% | u | u | u | -18.7%
Cc1cc(C2N=C(N)Nc3nc4ccccc4n32)c(C)n1-c1ccccc1Cl (stereo unspecified) | u | -56.3* | 20.6µM* | u | u
SMILES | HT1080NT lethal | IL-1B inflam inh | TDP1 cell CPT | TDP1 cell noCPT | HT1080 IDH1KD tx
Cc1cc(F)ccc1C(O)c1ncc(-c2ccc(Cl)cc2)[nH]1 (stereo unspecified) | -20.2% | 0.0 | 0.5% | u | -22.9%
Cc1ccc(N(CC(=O)NCc2ccco2)C(=O)CCC(=O)Nc2nccs2)c(C)c1 | 9.4% | 15.2 | 4.1% | -18.7% | 8.9%
COC(=O)c1ccccc1NC(=S)NC(NC(=O)COc1ccccc1)C(Cl)(Cl)Cl (stereo unspecified) | 6.7% | -76.6* | -1.6% | -19.7% | 5.2%
C[C@H](CO)N1C[C@H](C)[C@@H](CN(C)Cc2ccc(Cl)c(Cl)c2)Oc2c(NC(=O)Cc3ccccc3)cccc2C1=O | -28.4% | u | u | 14.6µM* | u
CCCc1cc(=O)oc2c(C)c(O[C@@H]3O[C@H](CO)[C@@H](O)[C@H](O)[C@H]3O)ccc12 | -13.4% | -11.0 | u | 7.31µM* | -9.1%
Cc1[nH]ccc(=O)c1OCc1ccccc1 | -1.8% | 13.9 | 0.6% | -7.4% | 0.8%
CCOc1ccccc1NC(=O)c1cc2c(Cl)nc3ccccc3c2s1 | x | x | 13.2% | -3.4% | x
COc1ccc(-c2nc(CS(=O)CC(=O)NCCCN3CCCC(C)C3)c(C)o2)cc1OC (stereo unspecified) | 9.0% | -0.5 | 14.7% | 9.5% | 12.7%
O=C(Nc1ccncc1)c1ccc(Cl)c(S(=O)(=O)N2CCCCC2)c1 | u | -11.2 | 13µM* | 16.4µM* | 8.2µM*
Cc1ccc(C23CC4CC(CC(C(=O)N(C)C)(C4)C2)C3)cc1 | -0.2% | -19.4 | u | 20.6µM* | -13.0%
Cc1ccc(NC(=O)CSc2nc3ccc(Nc4nc(N5CCOCC5)nc(N5CCOCC5)n4)cc3s2)cc1 | 0.4% | 20.7 | u | 18.4µM* | 2.3%
CCOc1cc(/C=C\c2nc(O)c([N+](=O)[O-])c(=O)[nH]2)ccc1OC(C)C | 7.3% | 13.4 | -0.8% | -0.5% | 10.5%
Cc1cc(C(=O)COC(=O)c2ccc(N)c([N+](=O)[O-])c2)c(C)n1Cc1ccc2c(c1)OCO2 | 8.5% | 13.4 | u | u | 12.8%
COC(=O)CCC(=O)N1CCCC(N2CCN(c3cccc(C(F)(F)F)c3)CC2)C1 (stereo unspecified) | -0.5% | -4.0 | u | -28.7% | -9.1%
